NPSR antagonist – blocks cAMP signaling of the human neuropeptide S receptor | Q6W5P4 | CHO-NPSR cells, cAMP TR-FRET, antagonist mode | Potency, µM (doses to about 38.3 µM), for the others: top-dose activity change, negative = inhibition, actives largely listed as inhibitors | 220,000 compounds, 1% hits | AID 1461; also: potency is read from the fitted curve at half-maximal effect; nearly all actives have a fitted effect of over 50% in size
Target sequence (Q6W5P4 whole entry, looked up): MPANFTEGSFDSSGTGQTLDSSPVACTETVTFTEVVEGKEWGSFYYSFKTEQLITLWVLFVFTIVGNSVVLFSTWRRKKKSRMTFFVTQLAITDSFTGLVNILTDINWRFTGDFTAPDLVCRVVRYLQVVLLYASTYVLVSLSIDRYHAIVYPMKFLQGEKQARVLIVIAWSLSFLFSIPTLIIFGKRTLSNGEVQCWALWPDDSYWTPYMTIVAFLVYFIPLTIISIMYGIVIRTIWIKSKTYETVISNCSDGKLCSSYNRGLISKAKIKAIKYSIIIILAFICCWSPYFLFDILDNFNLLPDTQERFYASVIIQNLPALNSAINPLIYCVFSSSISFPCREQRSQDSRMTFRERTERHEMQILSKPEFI
IMPase inh – membrane-permeable compound that blocks inositol monophosphatase; P97697; CHO-M1 cells, IP1 accumulation, HTRF TR-FRET ratio; inhibition (IP1 accumulation), % at 46.1 µM; 120,000 tested, under 10 active; active = well fitted curve in the direction sought with a large enough effect in the signal ratio, not every such curve was filed as active; inconclusive = small, poorly fitted or top-dose-only effect, or a change in a side signal; inactive = no such curve, though single readings can be large or run the other way; the % refers to the signal ratio;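 also: cells stimulated with carbachol in lithium chloride buffer; plate controls were DMSO basal wells for no effect and reference inhibitor wells for full effect; higher means more IMPase inhibition seen as more IP1 and lower FRET ratio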
Target sequence (P97697 whole entry, looked up): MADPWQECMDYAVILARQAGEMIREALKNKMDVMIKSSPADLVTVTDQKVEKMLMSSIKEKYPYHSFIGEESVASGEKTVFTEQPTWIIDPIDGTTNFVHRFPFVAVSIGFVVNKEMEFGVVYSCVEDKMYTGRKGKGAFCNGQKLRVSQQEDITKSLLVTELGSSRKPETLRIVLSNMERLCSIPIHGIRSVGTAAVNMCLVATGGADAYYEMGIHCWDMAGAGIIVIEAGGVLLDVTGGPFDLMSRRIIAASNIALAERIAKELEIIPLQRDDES
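CHO-M1 cells (CHO stably expressing M1 receptor), compound up to 46 uM final, stimulated with carbachol (50 uM as added) in buffer with 50mM LiCl, pH 7.4, 30 min at 37C. Cytosolic IP1 read by TR-FRET; AC50 from Hill fits.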
HPGD block – HPGD (human) dehydrogenase inhibition. purified HPGD, NADH fluorescence kinetic, PGE2 substrate. Potency, µM, for inactives: at the top dose activity change, negative = inhibition, actives largely listed as inhibitors. 150,000 compounds, 4.3% hits. AID 894; active = well fitted inhibition curve with a large enough effect, not every such curve was filed as active; inconclusive = small, poorly fitted or top-dose-only effect, or another doubt; inactive = no such curve, though single readings can be large or run the other way; also: potency is read from the fitted curve at half-maximal effect
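20 nM HPGD preincubated 15 min at room temperature with compound in 50 mM Tris-HCl pH 8, 0.01% Tween 20. Started with 1 mM NAD+ and 30 uM prostaglandin E2; NADH fluorescence (360/450 nm) read 5 times over 30-s intervals, last minus first.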
ALDH1A1 inh – ALDH1A1 (human) enzyme inhibition. P00352. Purified ALDH1A1, NADH fluorescence, propionaldehyde substrate. Potency, µM (highest dose often 75.3 µM), inactives show top-dose activity, negative = inhibition, actives largely listed as inhibitors. 220,000 compounds, 7.3% hits; active = well fitted inhibition curve with a large enough effect, not every such curve was filed as active; inconclusive = small, poorly fitted or top-dose-only effect, or another doubt; inactive = no such curve, though single readings can be large or run the other way;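 also: potency is read from the fitted curve at half-maximal effect; plate controls were no enzyme wells and a reference inhibitor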
ALOX12 inhib – 12-hLO (ALOX12) enzyme inhibition. P18054. purified 12-hLO, xylenol orange hydroperoxide absorbance. Potency, µM (series often up to 57.1 µM), for inactives: top-dose activity change, negative = inhibition, actives largely listed as inhibitors. 150,000 compounds, 0.12% hits; also: potency is read from the fitted curve at half-maximal effect; nearly all actives have a fitted effect of over 55% in size
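150 nM 12hLO, 25 mM Hepes pH 7.0 + 0.01% Triton X-100; cpd preinc 15 min RT; 40 uM arachidonic acid, 30 min RT; Fe-XO 30 min; A573/A405 ratio as read-out.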
IMPase Li cell – membrane-permeable IMPase blocker, potentiated with lithium; CHO-M1 cells, IP1 TR-FRET (IP-One), carbachol + lithium; Potency, µM (highest dose often 59.4 µM), inactives show at the highest dose activity, negative = IMPase inhibition, actives largely listed as inhibitors; 210,000 compounds, 0.35% hits; AID 1457;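 also: IP1 builds up when IMPase is blocked and the TR-FRET signal falls; potency is read from the fitted curve at half-maximal effect; plate controls were basal vehicle for no effect and high inhibitor control for full effect; nearly all actives have a fitted effect of over 50% in size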
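Steps: plate 2000 CHO-M1 cells per well and culture 16–30 h; add compound and lithium; incubate 30 min, 37C; add d2-IP1 tracer and Eu cryptate anti-IP1 antibody in lysis buffer; read after 10 min at room temperature.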
Starred values were filed as active, the others as inactive; ? = inconclusive; nt = no result given; [ ] = another dose, or the depositor's remark. This is a sample that favours compounds with a hit; in the whole collection about 8.9% have one here. Unless noted, calls follow the shape of the dose curve; as a rule, active = well fitted curve in the direction sought with a large enough effect; inconclusive = small, poorly fitted or top-dose-only effect, or another doubt; inactive = no such curve, though single readings can be large; an effect the other way counts as inactive or inconclusive. Unless noted, % is scaled to controls: 0 for no effect and ±100 for the full control effect.

SMILES	NPSR antagonist	IMPase inh	HPGD block	ALDH1A1 inh	ALOX12 inhib	IMPase Li cell
Cc1ccc([N+](=O)[O-])cc1NC(=O)Nc1ccc(S(N)(=O)=O)cc1	-14%	nt	nt	?	nt	nt
CCOc1cc(CNc2ccc(N(C)C)cc2)cc(Br)c1OCC(=O)NC(C)(C)C	10µM*	?	-24%	3.2µM*	-5%	-7%[38.3 µM]
COC(=O)c1cccc(NC(=O)Cn2cnc3ccccc3c2=O)c1	1%[46.1 µM]	13	-7%	10%	1%	12%
Cc1noc(NS(=O)(=O)c2ccc(NC(=O)CCn3c(=O)oc4ccccc43)cc2)c1C	-8%[46.1 µM]	1	-19%	4µM*	0%	50%[38.3 µM]
Cc1ccccc1Nc1ncnc2c1cnn2Cc1ccccc1	-14%	nt	nt	nt	nt	nt
CCOC(=O)C1C(=O)C=C(c2ccc(Br)cc2)CC1c1ccco1 (centres undefined)	-24%[46.1 µM]	1	-14%	16µM*	-7%	-12%[38.3 µM]
CC/C(=N\NC(=O)c1ccc(N(C)C)cc1)c1ccccc1	3%	nt	-19%	28µM*	-2%	-2%
COCC(C)NS(=O)(=O)c1ccc(OC)cc1 (centres undefined)	1%[46.1 µM]	3	nt	8%	0%	nt
CCc1nnc(NC(=O)CSc2nc3cc4c(cc3cc2CC)OCCO4)s1	?	6[1.84 µM]	-7%	0%	4%	-21%[38.3 µM]
O=C(CSc1nc2ncc(Br)cc2[nH]1)Nc1ccc2c(c1)OCO2	-7%[46.1 µM]	10	nt	25µM*	-4%	nt
Cc1ccc(/C=N/n2c(COc3ccccc3)n[nH]c2=S)s1	?	7	2.2µM*	?	2%	9%[38.3 µM]
O=C(NCC1CCCO1)C1CCC(=O)N1Cc1ccc(F)cc1 (centres undefined)	-5%[46.1 µM]	0	-8%	5%	2%	1%[38.3 µM]
O=C(COc1ccccc1)Nc1sc2c(c1C(=O)NCc1cccnc1)CCCC2	-15%[46.1 µM]	-8[1.84 µM]	-12%	20µM*	0%	17%[38.3 µM]
CN(C1CCCCC1)S(=O)(=O)c1ccc2c(c1)c(=O)c(C(=O)NCCN1CCCC1)cn2C	-6%[46.1 µM]	9	-10%	7.9µM*	1%	16%[38.3 µM]
O=C(NC(=S)NNC(=O)c1ccccc1[N+](=O)[O-])c1ccccc1	-19%[46.1 µM]	-13	32µM*	10µM*	-25%	1%
Cc1cccc(-c2nc(CN3CCCC(C(=O)NC4CCCCCC4)C3)c(C)o2)c1 (centres undefined)	-26%[46.1 µM]	-3	-16%	-12%	-6%	8%[38.3 µM]
CCOc1cc(NS(=O)(=O)c2ccccc2)c(OCC)cc1NC(=O)c1ccco1	?	-2	-12%	7.9µM*	-6%	28%[38.3 µM]
COc1ccc(C(=O)NC(=S)Nc2ccc3c(c2)Cc2ccccc2-3)cc1	?	-2	-18%	10µM*	1%	?
CC(=O)NC(Cc1ccc(C(C)C)cc1)C(=O)NC1CCN(C(=O)c2cccc(C)c2)CC1 (centres undefined)	-18%	nt	nt	25µM*	nt	-1%
O=C(NNC(=O)c1ccccc1[N+](=O)[O-])c1ccccc1[N+](=O)[O-]	16%	nt	nt	22µM*	nt	1%
Cc1ccc(/C=N/NC(=O)Cn2nnc(N)n2)cc1	16%	nt	nt	nt	nt	nt
COc1ccc(S(=O)(=O)N2CCCC2C(=O)Nn2cnnc2)cc1 (centres undefined)	-1%[46.1 µM]	-1	0%	1%	1%	16%[38.3 µM]
CC(C)(C)c1cnnn1-c1ccc(C(=O)CCl)cc1	-23%[46.1 µM]	-8	14µM*	0.71µM*	-1%	0%
C/C(=N\NC(=O)c1ccccc1)c1ccc(N2CCCCC2)cc1	-3%	nt	-4%	-8%	2%	2%
Cc1ccc(S(=O)(=O)NCCNC(=O)N2CCOCC2)cc1	-6%[46.1 µM]	2	-8%	-1%	-3%	-7%[38.3 µM]
SMILES	NPSR antagonist	IMPase inh	HPGD block	ALDH1A1 inh	ALOX12 inhib	IMPase Li cell
CC(=O)OCCSc1c(-c2ccccc2)c2cc(Cl)ccc2[nH]c1=O	-11%[46.1 µM]	-1	nt	14µM*	-4%	nt
Cc1cc(=O)[nH]c(N/N=C/c2c(C)nn(-c3ccc(F)cc3)c2Cl)n1	0%	nt	nt	6.3µM*	nt	14%
Cc1ccc(NC(=S)/C(=C(\[O-])c2ccc(F)cc2)[n+]2ccccc2)cc1	-10%	nt	nt	10µM*	nt	7%
Cc1cc(/C=C2\SC(=S)NC2=O)cc(C)c1O	50%	nt	nt	?	nt	nt
Cc1ccc(N(CN2C(=O)c3ccccc3C2=O)C(=O)c2ccc([N+](=O)[O-])cc2[N+](=O)[O-])cc1	-18%	nt	-6%	-9%	-5%	1%
CCCn1nc2cc(C(=O)NCc3ccc(OC)cc3)ccc2c1OCC	-8%[46.1 µM]	3	?	?	1%	-14%[38.3 µM]
CNC(=O)c1sccc1-n1cccc1	-1%[46.1 µM]	1	-7%	-5%	2%	6%[38.3 µM]
O=C(CN1CCN(c2ncccn2)CC1)Nc1ccccc1-n1cccc1	-5%[46.1 µM]	10	-14%	14µM*	1%	15%[38.3 µM]
CCOC(=O)c1[nH]c2ccc(OC)cc2c1NC(=O)CN1CCC2(CC1)OCCO2	-4%[46.1 µM]	-6	?	?	-3%	-3%[38.3 µM]
COc1ccc(/C=N/NC(=O)c2cccc([N+](=O)[O-])c2)cc1OS(=O)(=O)c1ccccc1	-16%[46.1 µM]	13	-11%	?	-1%	-2%[38.3 µM]
Cc1ccc2oc(=O)c(/C=C(\O)CC(C)C)nc2c1	20%	nt	-13%	-1%	-3%	-2%
COc1ccc([N+](=O)[O-])cc1N(CC(=O)N1CCOCC1)S(C)(=O)=O	12%	nt	nt	4%	nt	-2%
COC(=O)c1cc(-c2ccccc2)sc1NC(=O)CN1C(=O)c2ccccc2C1=O	-11%[46.1 µM]	4	?	25µM*	-3%	-1%[38.3 µM]
COc1ccc(NC2=CC(=O)CC(c3ccccc3)C2)c(OC)c1 (centres undefined)	2%[46.1 µM]	1	-3%	10%	7%	9%[38.3 µM]
Cc1c(NS(C)(=O)=O)c(=O)n(-c2ccccc2)n1C	9%[46.1 µM]	-4	-5%	1%	-3%	21%[38.3 µM]
Cc1ccc(CC(=O)Nc2nc3ccccc3[nH]2)cc1C	6%[46.1 µM]	0	-6%	-1%	-2%	-1%[38.3 µM]
COc1ccc(COC(=O)c2[nH]c3c(c2C)C(=O)CC(c2ccc(OC)c(OC)c2)C3)cc1 (centres undefined)	nt	8	nt	nt	nt	nt
COCCCNC(=O)/C=C/c1cccc(Cl)c1	-1%[46.1 µM]	-2	28µM*	1%	1%	-3%[38.3 µM]
CC(=O)Nc1ccc(OS(=O)(=O)c2ccc(C(C)(C)C)cc2)cc1	1%	nt	nt	13µM*	nt	14%
Cc1ccc(NC(=O)C2CC(=O)Nc3nncn32)cc1 (centres undefined)	7%	nt	nt	?	nt	0%
O=C(COc1ccccc1)Nc1nnc(-c2ccco2)o1	-6%	nt	nt	?	nt	2%
O=C(CCNC(=O)c1ccccc1)Nc1ccc(F)c(Cl)c1	5%	-13	-7%	7%	2%	1%

From PubChem
